This passage reports INHIBITION results from ChEMBL document CHEMBL4513216, “Probing the Open Global Health Chemical Diversity Library for Multistage-Active Starting Points for Next-Generation Antimalarials” (ACS Infect Dis, 2020).

About 2,100 (3.2%) of roughly 65,000 compounds showed an effect of 50% or more. The median lay at about -52%. The full list was thinned out, with strong results kept by preference.

For this test, the system named is Plasmodium falciparum. As to the kind of experiment: Screen against P. falciparum Asexual Blood Stage (ABS), at 5uM. The format is functional, Dd2. The settings on record: tested at 5 uM.
With `Cc1nc(-c2ccccc2F)sc1C(=O)N1CCC(=O)CC1`, the INHIBITION is -67.5%. As for `CCCS(=O)(=O)N1CCc2c(COCC)cncc2C1`, the INHIBITION is on record as -24.8%. In the case of `CCOc1ccc(-c2cc(CCN)ccc2OC)cc1` it was -58%; in that of `COCCNC(=O)C1(c2ccc(C)c(OC)c2)CCCC1`, 6.63%; in that of `Fc1ccc(F)c(CN2CCC(c3cc4ncccc4cn3)CC2)c1`, 76%. On to `O=C(NC1CC1)[C@H]1CN(Cc2ccccc2)C[C@@H]1C(=O)c1ccccc1`, for which the INHIBITION is given as -154%. In the case of `Cc1cnc(N2CCN3C[C@H](OCc4ccccn4)C[C@H]3C2)nc1` it was -24.1%; in that of `Cc1ccc(N2CCO[C@H]3CN(CC4CC4)C[C@H]32)nn1`, -15.6%; in that of `Cc1ncc2c(c1CNC(=O)C1(C)CC1)CCNC2`, -29.6%. The figure for `c1ccc(CO[C@@H]2C[C@H]3CN(c4ncccn4)CCN3C2)cc1` is -95.6%; for `CCCc1cc(N2CCC(NCCc3ccc(O)cc3)CC2)nc(C)n1` it is 82.1%; for `CS(=O)(=O)c1ccc(CC(=O)N2CCN3CCNC(=O)C3C2)cc1` (stereo not given) it is -50.4%.

Turning to `O=C(Cn1ccc2c(Cl)cccc21)N1CCC2(CC1)OCCO2`, the INHIBITION was -85.8%. For `COc1cc(CNC(C)Cn2ccnc2)cc2c1OCCO2` (stereo not given), the INHIBITION turned out to be -34%. Turning to `O=C(C[C@@H]1COC[C@H]2CN(CC3CC3)C[C@@H]12)NCc1cccnc1`, the INHIBITION is -75.7%. In the case of `CN(Cc1cc2cc(F)ccc2[nH]1)c1cc(C2CCCNC2)ncn1` (stereo not given) it was 84.2%. In the case of `O=c1[nH]cnc2[nH]c(N3CCNCC3)nc12` it was -168%; in that of `CC(C)(C)n1cc(C2=CCN(CCNC(N)=O)CC2)cn1`, -161%; in that of `CCc1nnc(C(C)N2CCCN(C(=O)Oc3ccccc3)CC2)o1` (stereo not given), -87.2%. In the case of `CC(C)OC(=O)N1C[C@@H]2CC[C@H]1CN(Cc1cccnc1)C2` it was -128%; in that of `Cc1cccc(C2(NCCCS(C)(=O)=O)CCCC2)c1`, 88.9%. Take `CN(C)C[C@H]1C[C@@H]2CN(Cc3ccoc3)C[C@@H]2O1`: the INHIBITION was 20.7%. Regarding `CC(=O)N1CC[C@H]2N(C)CC[C@@]2(C(=O)Nc2cccnc2)CC1`, the INHIBITION was -36%.

Turning to `CC(C)(C)n1ncc2c1NC(=O)CSC2c1ccc2c(c1)OCCO2` (stereo not given), the INHIBITION is recorded as -24.5%.

On to `CC(C)C(NC(=O)c1ccccc1F)C(=O)N1CCC2(CC1)OCCO2` (stereo not given), for which the INHIBITION is given as -65.9%. The figure for `Cc1cccc(CO[C@@H]2C[C@H]3CN(c4ncccn4)CCN3C2)n1` is -75.8%; for `CC(C)N1CCC2(CC1)CC(NCc1ccccn1)c1ccccc1O2` (stereo not given) it is 70.7%. The figure for `FC(F)(F)c1cc(C2CCNCC2)nc(-c2ccsc2)n1` is 89.2%. The figure for `COc1ccc(C(=O)N2CCOC3(CNCCOC3)C2)c(OC)n1` (stereo not given) is -97.3%. Turning to `CC(N)Cc1ccccc1Sc1ccc(O)cc1` (stereo not given), the INHIBITION is 72.4%.

For `CC(C)(C)c1cn(C[C@H]2CC3CCN2C[C@@H]3C(=O)NC2CC2)nn1` (stereo not given in full), the INHIBITION is listed as -148%. As for `Fc1cnccc1CN1CCC2(CCN2c2ncccn2)C1` (stereo not given), the INHIBITION worked out at -10.7%.

Regarding `Cc1ccc2c(c1)C1(CCNCC1)CC2NCCO` (stereo not given), the INHIBITION is -23.2%.

Take `CC(C)c1cc(C(=O)N2CCN(C)[C@@H]3CS(=O)(=O)C[C@@H]32)no1`: the INHIBITION was -14.6%. The figure for `Cc1nn(-c2ncccn2)c2c1C(c1cnn(C)c1)SCC(=O)N2` (stereo not given) is -15%.

As to `NCC1(c2cccc(Br)c2)CCOCC1`, the INHIBITION was 79.5%. The figure for `CCN1CCN(c2ccc(NC(=O)CC(C)C)c(C)c2)CC1` is -6.8%.

With `COc1cc(F)ccc1C(C(=O)O)N(C)CCN1CCOCC1` (stereo not given), the INHIBITION turned out to be 80.7%. The figure for `O=C1[C@H]2CN(Cc3ccoc3)C[C@H]2CN1Cc1ccncc1` is -110%.

As for `CCCN1CCN(C(=O)Cc2cccnc2)[C@H]2CS(=O)(=O)C[C@H]21`, the INHIBITION is reported as -103%. In the case of `CC(C)(C)c1cc(=O)[nH]c(C2(N)CCCC2)n1` it was -59.9%. The figure for `CNC(=O)[C@@H]1C[C@H]2CN(Cc3c(C)noc3C)C[C@H]2N1C(C)C` is -39.8%. `CC1(C)CN(C(CNC2=NCCN2)c2ccc(Cl)cc2)CCO1` (stereo not given): the INHIBITION is listed as 83%. The figure for `CSc1ccc(-c2nc(CN3CCC(CN)C3)c(C)o2)cc1` (stereo not given) is 83.05%; for `Cc1noc(C)c1C(=O)N1CCOC2(COCCN(C(C)C)C2)C1` (stereo not given) it is -57.3%.

In the case of `CCc1ccccc1Nc1noc2c1CN(C(=O)CCOC)CC2`, the INHIBITION is reported as 85.1%.

For `COc1cccc(OC)c1CN1CC(=O)N(c2ccc(C)cc2)CC1C` (stereo not given), the INHIBITION is on record as 75.2%.

Regarding `OCCN1CCOC2(CCCN(c3ncc(F)cn3)C2)C1` (stereo not given), the INHIBITION is on record as 11%.

`CC(C)c1cc(N(C)Cc2cc(C3CC3)on2)n2nccc2n1`: the INHIBITION was 80.3%. In the case of `Fc1ccc(CN2CCCC(c3cc4ncccc4[nH]3)C2)cc1` (stereo not given) it was 82.3%. For the molecule `CC[C@H]1CN2CC[C@H]1C[C@@H]2CNCc1ccc2c(c1)OCO2`, the INHIBITION is reported as 60.9%. In the case of `CN1CCC(N(C)C[C@H]2CC[C@@H](Cc3ccc4occc4c3)O2)CC1` it was 85.8%; in that of `Cc1[nH]c2c(F)cccc2c1CC(=O)N1CCN(C2CCSCC2)CC1`, -8.93%. The figure for `CC(NCC1CCN(CCO)CC1)c1ccc(C(F)(F)F)cc1` (stereo not given) is 89.1%. Consider `CN(CCCO)Cc1cc(Cl)ccc1OCC(O)CN1CCCCCC1` (stereo not given), for which the INHIBITION was 90.7%. As for `Cc1noc(C)c1CN1CCN(C)c2ncccc2C1`, the INHIBITION is recorded as -31.9%.

Regarding `CCN1CCN(Cc2nc(CC(C)C)no2)CC1`, the INHIBITION is 34.7%.

On to `Cc1csc([C@H]2C[C@@H]3CCN(Cc4cc(C)on4)C[C@H]3O2)n1`, for which the INHIBITION is recorded as -69.7%. In the case of `Cc1cc(N2CCCC2c2cccnc2)nc(C)n1` (stereo not given) it was -10.2%. In the case of `Cc1cccc(CN2CCC23CCCNC3)n1` (stereo not given) it was 12%; in that of `Cc1ccc(N2CCO[C@H]3CN(Cc4cnn(C)c4)C[C@H]32)nn1`, 7.68%; in that of `Cc1ncsc1CN1C[C@@H]2CN(Cc3cccnc3)CCO[C@@H]2C1`, -49.8%.

Turning to `Fc1cccc(CN2CCC(c3cc4ncccc4cn3)CC2)c1F`, the INHIBITION is 89.4%.

With `O=C(c1ccco1)N1C[C@H]2CCCN(Cc3ccncc3)[C@H]2C1`, the INHIBITION is on record as -19.6%. Turning to `CN1CCN(c2ccnc3c(F)cc(Br)cc23)CC1`, the INHIBITION is listed as 0.83%.
